# In PubChem BioAssay (NCATS):
# Records with an inconclusive call do not appear. Entries that show only a call come without a potency. Unmarked numbers belong to inactive results. Activity calls are given as the source filed them. Calls follow the shape of the dose curve; as a rule, active = well fitted curve in the direction sought with a large enough effect; inconclusive = small, poorly fitted or top-dose-only effect, or another doubt; inactive = no such curve, though single readings can be large; an effect the other way counts as inactive or inconclusive.
# Tests used:
# [1] = molecular target: Aldehyde dehydrogenase, mitochondrial (Homo sapiens) (UniProt P05091); assay: qHTS for Inhibitors of the Aldehyde Dehydrogenase Family (ALDH2) Primary screen (AID 2061308); also: nearly all actives have a fitted effect of over 55% in size
# [2] = molecular target: Retinaldehyde dehydrogenase 3 (Homo sapiens) (UniProt P47895); assay: qHTS for Inhibitors of the Aldehyde Dehydrogenase Family (ALDH1A3) Primary screen (AID 2061315)
# [3] = BET inhibitor-based combinations targeting novel dependencies in MECOM-rearranged (r) AML: SET-2 cell line (AID 2202231); settings: SET-2 AML cells viability, CellTiter-Glo luminescence, 48 h; viability: hits give low values, series mostly up to about 46 µM; also: nearly all actives have a fitted effect of over 35% in size
# Procedure, shortened: (§1)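 Each compound was tested at eleven concentrations on cells seeded at 500/well. After two days' incubation, ATP-based luminescence reported viability; responses relative to DMSO and blank wells yielded AUC and cell-line-centred Z-AUC.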
# [4] = BET inhibitor-based combinations targeting novel dependencies in MECOM-rearranged (r) AML: OCI-AML3 cell line (AID 2202232); settings: Potency: OCI-AML3 viability; also: series mostly up to about 46 µM; nearly all actives have a fitted effect of over 35% in size
# Procedure, shortened: as §1
# [5] = BET inhibitor-based combinations targeting novel dependencies in MECOM-rearranged (r) AML: MV-4-11 cell line (AID 2202233); also: nearly all actives have a fitted effect of over 45% in size
# Procedure, shortened: (§2)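 First, 500 cells per well were seeded; next, drugs were pinned as 11-point doses; then plates sat 48 hr in the incubator; finally CellTiter-Glo was added and luminescence read, with AUC and Z-AUC computed.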
# [6] = BET inhibitor-based combinations targeting novel dependencies in MECOM-rearranged (r) AML: HNT-34 cell line (AID 2202234); also: nearly all actives have a fitted effect of over 35% in size
# Procedure, shortened: as §2
# [7] = BET inhibitor-based combinations targeting novel dependencies in MECOM-rearranged (r) AML: AML-191 cell line (AID 2202236; also: nearly all actives have a fitted effect of over 35% in size)
# Procedure, shortened: as §1
# [8] = BET inhibitor-based combinations targeting novel dependencies in MECOM-rearranged (r) AML: AML-194 cell line (AID 2202237; also: nearly all actives have a fitted effect of over 40% in size)
# Procedure, shortened: as §1
structure (smiles),measurement,setting,value
C[C@H]1O[C@@H](O[C@H]2CC[C@]3(C=O)C4CC[C@]5(C)[C@@H](C6=CC(=O)OC6)CC[C@]5(O)[C@@H]4CC[C@]3(O)C2)C[C@@H](O)[C@@H]1O (stereo partly specified),Potency,[1],inactive
same,Potency,[2],inactive
CC(C)(C)NC[C@H](O)c1ccc(O)cc1Cl,Potency,[1],inactive
same,Potency,[2],inactive
COC1CC(O[C@H]2CC[C@@]3(C)C(=CCC4C3C(O)[C@@H](O)[C@]3(C)[C@@H](C(C)=O)CC[C@]43O)C2)OC(C)C1OC1CC(OC)C(OC2OC(C)C(O)C(O)C2O)C(C)O1 (stereo partly specified),Potency,[1],inactive
same,Potency,[2],inactive
CCN1CCN(C(c2ccc(Cl)cc2)c2ccc(Cl)cc2)CC1,Potency,[1],inactive
same,Potency,[2],inactive
CCOc1ccc(CCNC(=O)c2cc3sccc3n2Cc2ccc(F)cc2F)cc1OCC,Potency,[1],inactive
same,Potency,[2],inactive
CCOc1ccc(CCNC(=O)c2cc3ncccc3n2Cc2cccc(C)c2)cc1OCC,Potency,[1],inactive
same,Potency,[2],inactive
S=P(c1ccccc1)(c1ccccc1)c1c[n+](Cc2ccccc2)c2ccccn12,Potency,[1],inactive
same,Potency,[2],inactive
CC(=O)O[C@H]1C[C@@H](OC(C)=O)C(C)(C)C2C[C@@H](O)[C@]3(C)C(CC[C@@]4(C)[C@H](C5=CC(=O)OC5O)C[C@H]5O[C@]543)[C@]21C (stereo partly specified),Potency,[1],inactive
same,Potency,[2],inactive
N#Cc1ccc(NC(=O)Nc2nnc(-c3ccncc3)s2)cc1C(F)(F)F,Potency,[1],inactive
same,Potency,[2],inactive
CCOc1ccc(CCNC(=O)c2ccccc2)cc1OCC,Potency,[1],inactive
same,Potency,[2],inactive
CCOP(=O)(OCC)Oc1ccc2c(C)cc(=O)oc2c1,Potency,[1],inactive
same,Potency,[2],inactive
C#CCO[C@H]1CN2CCC1CC2,Potency,[1],inactive
same,Potency,[2],inactive
COC1CC(O[C@H]2CC[C@@]3(C)C(CCC4C3CC[C@]3(C)C(C5=CC(=O)OC5)CCC43O)C2)OC(C)C1OC1OC(COC2OC(CO)C(O)C(O)C2O)C(O)C(O)C1O (stereo partly specified),Potency,[1],inactive
same,Potency,[2],inactive
CCOc1ccc(CCNC(=O)c2cc3cccnc3n2Cc2cccc(C)c2)cc1OCC,Potency,[1],inactive
same,Potency,[2],inactive
CN1Cc2c(ccc3c2OCO3)[C@@H]2[C@H]1c1cc3c(cc1C[C@@H]2O)OCO3,Potency,[1],inactive
same,Potency,[2],inactive
CC(=O)OC[C@]12C[C@H](OC(=O)CC(C)C)C(C)=C[C@H]1O[C@@H]1[C@H](O)[C@@H](O)[C@@]2(C)[C@]12CO2,Potency,[1],inactive
same,Potency,[2],inactive
Cc1c(N2C(=O)[C@@H]3[C@H](O)CCN3C2=O)ccc(C#N)c1Cl,Potency,[1],inactive
same,Potency,[2],inactive
Cc1cccc(-n2cnc3cc(C(=O)N4CCCC(C)C4)ccc32)c1 (stereo unspecified),Potency,[1],inactive
same,Potency,[2],inactive
CCOc1ccc(CCNC(=O)c2ccc(C(=O)c3ccccc3)cc2)cc1OCC,Potency,[1],inactive
same,Potency,[2],inactive
O=C1CCCC2=C1C(c1[nH]ncc1Cl)N=C(Nc1nc3ccc(F)cc3o1)N2 (stereo unspecified),Potency,[1],inactive
same,Potency,[2],inactive
CCOc1ccc(CCNC(=O)c2cc3ccccc3n2CCN2CCOCC2)cc1OCC,Potency,[1],inactive
same,Potency,[2],inactive
Cc1[nH]c2ccccc2c1P(=S)(c1ccccc1)c1ccccc1,Potency,[1],inactive
same,Potency,[2],inactive
COC1C(O)C(C)OC(OC2C(CO)O[C@@H](O[C@@H]3CC4CCC5C(CC[C@]6(C)[C@@H](C7=CC(=O)OC7)CC[C@]56O)[C@@]4(C)[C@H](OC(C)=O)C3)C(O)C2O)C1O (stereo partly specified),Potency,[1],inactive
same,Potency,[2],inactive
Cc1ccc2nc(NC3=NC(c4[nH]ncc4Cl)C4=C(CCCC4=O)N3)oc2c1 (stereo unspecified),Potency,[1],inactive
same,Potency,[2],inactive
CCCCn1cc(C(=O)c2cccc3ccccc23)c2ccccc21,Potency,[1],inactive
same,Potency,[2],inactive
COc1ccc(C23CCC(=O)C=C2N(C)CC3)cc1OC (stereo unspecified),Potency,[1],inactive
same,Potency,[2],inactive
N#Cc1ccc(NC(=O)Nc2nnc(-c3ccncc3)s2)cc1Cl,Potency,[1],inactive
same,Potency,[2],inactive
CC(=O)O[C@H]1C(=O)[C@]2(C)C(O)C[C@H]3OC[C@@]3(OC(C)=O)[C@H]2[C@H](OC(=O)c2ccccc2)[C@]2(O)C[C@H](O)C(C)=C1C2(C)C (stereo partly specified),Potency,[1],inactive
same,Potency,[2],inactive
C/C=C(\C)C(=O)O[C@@H]1[C@@H](C)[C@]2(O)C3C=C(C)C(=O)[C@@]3(O)CC(CO)=C[C@H]2C2C(C)(C)[C@@]21OC(=O)C(C)CC (stereo partly specified),Potency,[1],inactive
same,Potency,[2],inactive
S=P(c1ccccc1)(c1ccccc1)c1c[nH]c2ccccc12,Potency,[1],inactive
same,Potency,[2],inactive
COC1CC(OC2CCC3(C=O)C(CCC4C3CCC3(C)C(C5=CC(=O)OC5)CCC43O)C2)OC(C)C1OC1OC(CO)C(O)C(O)C1O (stereo unspecified),Potency,[1],inactive
same,Potency,[2],inactive
CN1CCc2cc3c(cc2[C@H]1[C@@H]1OC(=O)c2c1ccc1c2OCO1)OCO3,Potency,[1],inactive
same,Potency,[2],inactive
O=C(NCCN1CCC2(CC1)C(=O)NCN2c1cccc(F)c1)c1ccc2ccccc2c1,Potency,[1],inactive
same,Potency,[2],inactive
Cc1c(P(=S)(c2ccccc2)c2ccccc2)c2ccccc2n1C,Potency,[1],inactive
same,Potency,[2],inactive
Cc1nnc2n1-c1sc(CCc3ccc(CC(C)C)cc3)cc1C(c1ccccc1Cl)=NC2C (stereo unspecified),Potency,[1],inactive
same,Potency,[2],inactive
COc1cccc(CNc2ccc(S(=O)(=O)Nc3nccs3)cc2)c1OC,Potency,[1],inactive
same,Potency,[2],inactive
Cc1c(P(=S)(c2ccccc2)c2ccccc2)[n+]2ccccc2n1C,Potency,[1],inactive
same,Potency,[2],inactive
CC(=O)OC[C@H](N)C(=O)c1ccccc1,Potency,[1],inactive
same,Potency,[2],inactive
C[C@@H](CN1CCC(n2c(=O)[nH]c3cc(Br)ccc32)CC1)NC(=O)[C@@H]1C[C@H]1c1ccccc1,Potency,[1],inactive
same,Potency,[2],inactive
C[C@@H]1O[C@@H](O[C@H]2CC[C@@]3(C)C(CC[C@@H]4C3CC[C@]3(C)[C@@H](C5=CC(=O)OC5)CC[C@]43O)C2)[C@H](O[C@@H]2O[C@H](CO)[C@@H](O)[C@H](O)[C@H]2O)[C@H](O)[C@H]1O (stereo partly specified),Potency,[1],inactive
same,Potency,[2],inactive
CN(C)NC(=O)CCC(=O)O,viability,[3],87.9%
same,Potency,[4],inactive
same,Potency,[5],inactive
same,Potency,[6],inactive
same,Potency,[7],inactive
same,Potency,[8],inactive
